Rows were chosen to be rich in hits. Some 7% of all compounds tested hit in one or more screens of this group.
D3 antag: D3 dopamine receptor (human) antagonism. AID 652054. D3R cells, DiscoveRx beta-arrestin luminescence, antagonist mode; stronger effect = lower value. max response, negative = inhibition, %. P35462. 360,000 tested, 2.5% active; in the data active = max response below about -50%; inconclusive = no clear call, values can overlap the other calls; also: % is scaled to controls: 0 for no effect and ±100 for the full control effect
Target sequence (P35462 whole entry, looked up): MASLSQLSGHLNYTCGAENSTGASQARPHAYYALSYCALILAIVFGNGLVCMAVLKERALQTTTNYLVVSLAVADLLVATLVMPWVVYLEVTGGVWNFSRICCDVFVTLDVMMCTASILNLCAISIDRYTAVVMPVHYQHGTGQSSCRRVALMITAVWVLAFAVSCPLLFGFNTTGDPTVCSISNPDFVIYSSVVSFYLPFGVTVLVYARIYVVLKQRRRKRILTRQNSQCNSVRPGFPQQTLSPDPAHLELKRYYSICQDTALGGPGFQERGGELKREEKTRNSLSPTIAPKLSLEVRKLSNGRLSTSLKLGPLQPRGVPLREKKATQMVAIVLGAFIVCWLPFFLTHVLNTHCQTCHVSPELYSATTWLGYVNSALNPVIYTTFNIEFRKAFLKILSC
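Cells expressing the human receptor were seeded at 1500 cells/well, incubated overnight at 37 degrees C in 5% CO2, then exposed to library compounds with dopamine controls for 90 minutes at 37 degrees C before luminescent detection.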
ATXN2 expr inh: reduces ATXN2 reporter expression in HEK-293 cells; HEK-293 ATXN2-luciferase reporter, luminescence, 24 h; Potency, µM (top dose mostly 57 µM), without a hit: top-dose activity change, negative = inhibition, hits mostly inhibitors; 360,000 tested, 0.72% active; AID 1745845; also: potency is read from the fitted curve at half-maximal effect; % is scaled to controls: 0 for no effect and ±100 for the full control effect; nearly all actives have a fitted effect of over 55% in size
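ATXN2-luciferase reporter cells (luciferase flanked by upstream and downstream ATXN2 gene portions) were treated 24 h at 37 °C with compounds at up to 57 uM. SteadyGlo luminescence gave expression; GF-AFC fluorescence gave viability.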
DRD3 agonist: activates the human D3 dopamine receptor; 410,000 tested, 0.58% active; P35462; max activation, %; D3R DiscoveRx beta-arrestin cells, luminescence, 90 min; AID 652048; in the data active = max activation above about 30%; also: 0% is about no effect
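Agonist-mode cell screen: cells plated at 1500/well and incubated overnight at 37 °C, then exposed to library compounds for 90 min at 37 °C. Detection reagent was added for 30–60 min at room temperature, and luminescence was read.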
IL-1B inflam inh: inhibitors of inflammasome signaling (IL-1 beta secretion). activity change, % at 57.5 µM. THP-1 LPS/ATP IL-1B secretion, AlphaLISA, 16 h; stronger effect = lower value. 360,000 tested, 4.7% active. AID 743279; in the data active = activity change below about -50%; inconclusive = mostly about -30% to -49%; also: % is scaled to controls: 0 for no effect and ±100 for the full control effect
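THP-1 cells pretreated 1 hr with compounds (up to 57.5 uM final), then stimulated with LPS (250 ng/mL final) plus ATP (1.25 mM final); secreted IL-1B measured by AlphaLISA after 16 hr, decreased signal indicating inhibition.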
S2 tox: cell viability loss in ATXN counter-screen; S2 cells (HEK-293 line with an ATXN2-luciferase reporter) viability, CellTiter-Fluor protease fluorescence, 24 h; Potency, µM (doses to about 56.7 µM), most hits filed as cytotoxic; 400,000 tested, 0.49% active; AID 651635; also: potency is read from the fitted curve at half-maximal effect; nearly all actives have a fitted effect of over 40% in size
Integrin act MD: activates integrin-mediated alleviation for muscular dystrophy. alpha7betagal myoblasts, beta-gal FDG fluorescence, 48 h. Potency, µM (top dose mostly 38.3 µM), without a hit: at the top dose activation, most hits filed as activators. 350,000 tested, 0.064% active. AID 624291;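 also: potency is read from the fitted curve at half-maximal effect; 100% = response of the positive control SU9516; nearly all actives have a fitted effect of over 60% in size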
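Alpha7betagal+/- myoblasts (passage 13) were plated 16-24 hr, then exposed to compounds (1:260 dilution of DMSO stock) for 48 hours at 37C. After MPER lysis, β-galactosidase reporter activity was read as FDG fluorescence (ex 480/em 540) after 30 minutes.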
Active calls of the source: *; i = inactive; ? = inconclusive; . = no result given; [ ] = another dose, or the depositor's remark. Unless noted, calls follow the shape of the dose curve; as a rule, active = well fitted curve in the direction sought with a large enough effect; inconclusive = small, poorly fitted or top-dose-only effect, or another doubt; inactive = no such curve, though single readings can be large; an effect the other way counts as inactive or inconclusive.

SMILES | D3 antag | ATXN2 expr inh | DRD3 agonist | IL-1B inflam inh | S2 tox | Integrin act MD
CC(C)CCNC(=O)C(c1ccc(O)cc1)N(Cc1ccco1)C(=O)CCC(=O)Nc1nccs1 (centres undefined) | 4 | -1% | 2 | -22 | i | 12%
O=C(Nc1ccc2c(c1)CCC2)C1CCN(c2c3c(nc4ncnn24)CCC3)CC1 | 32 | ? | 11 | -18 | i | -6%[7.66 µM]
C/C(=N\N(c1ccccc1)c1ccccc1)c1ccc(O)cc1 | -9 | -25% | -4 | -63* | i | -7%
COc1cc(OC)cc(C(=O)NCC(=O)Nc2ccc(-c3ccccc3)cc2)c1 | -59* | 18% | -24 | 39 | i | -11%
N#C/C(=C\c1cn(-c2ccccc2)nc1-c1cccnc1)c1nnc2n1CCCCC2 | 6 | -1% | 11 | -61* | i | -28%
O=C(/C=C/c1cccs1)NC(=S)Nc1ccc(C(=O)O)cc1 | -1 | . | -15 | ? | i | -38%
CNC(=O)OCc1nc(SSC(C)(C)C)n(C)c1COC(=O)NC | -14 | ? | -8 | -100* | . | -52%
Fc1ccc(N2CCN(C3=Nc4cccc5cccc3c45)CC2)cc1 | -20 | 2% | -7 | -52* | i | -21%
O=C(Nc1cc(F)ccc1F)N1CCN(c2ccnc3cc(Cl)ccc23)CC1 | 8 | ? | 1 | ? | ? | 10%
CN1CCN(CCOc2ccc(-c3ccccc3)cc2)CC1 | -7 | 9% | -18 | -59* | ? | -5%
CCSc1nnc(NC(=O)C(NC(=O)c2ccc(Cl)cc2)C(C)C)s1 (centres undefined) | -61* | 4% | -33 | 2 | i | 21%
O=C(CCCN1C(=O)/C(=C/c2ccccc2OC(F)F)SC1=S)Nc1cccnc1 | 14 | ? | 4 | -85* | . | -56%
CC(=O)Nc1cccc(C(=O)/C=C/c2ccco2)c1 | ? | 67% | 3 | -71* | i | -40%
Cc1ccc(CN2CCN(/N=C/c3cccs3)CC2)cc1 | -59* | 7% | -8 | 14 | i | 19%
COc1ccc(S(=O)(=O)N2CCCC2)cc1C(=O)O | 2 | . | 9 | 10 | i | ?
CCCc1cc(NCCOCCO)n2c(nc3ccccc32)c1C#N | -57* | . | 5 | 5 | . | -2%
C=C(C)CNC(=S)NNC(=O)CCn1c2cc(Cl)ccc2c2ccc(Cl)cc21 | 21 | 3% | 4 | 14 | i | 36%
CCOC(=O)NC(=O)c1cn(N(C)c2ncc(C(F)(F)F)cc2Cl)c(=O)[nH]c1=O | -18 | -7% | -3 | 5 | i | -7%
COc1cc(S(=O)(=O)N2CCC(O)(c3cccc(C(F)(F)F)c3)CC2)ccc1-n1cnnn1 | -82* | -7% | 2 | 0 | i | -20%
CCN(CC)C1CCN(C(=O)CCc2nnc(CCCCc3ccccc3)o2)C1 (centres undefined) | -9 | -35% | -7 | -3 | i | 9%
Cc1ccc([N+](=O)[O-])cc1NC(=S)NC(=O)CC(C)(C)C | ? | -8% | -11 | -14 | i | 13%
O=C(NC1CCCCC1)c1ccc2c(c1)N(Cc1ccccc1F)C(=O)c1ccccc1S2 | . | . | -16 | . | . | .
Cc1cc(C(F)(F)F)c2c(C)nn(CCc3nn[nH]n3)c2n1 | 13 | 4% | 5 | 9 | i | 0%

From PubChem BioAssay
